HT1080NT lethal – qHTS for induction of synthetic lethality in tumor cells producing 2HG: qHTS for the HT-1080-NT fibrosarcoma cell line; HT-1080-NT fibrosarcoma viability, CellTiter-Glo ATP luminescence, 48 h; Potency, µM (doses to about 46.1 µM), inactives show at the highest dose activity, negative = less viability, hits mostly cytotoxic; AID 686970, 2013; 360,000 compounds, 1.6% hits;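 note: NT is the 2HG producing partner of a matched IDH1 knockdown line; 0% = DMSO-treated cells and -100% = media-only wells without cells; nearly all actives have a fitted effect of over 55% in size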
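750 cells/well, RPMI + 5% FBS; 2 h settle, compound pin-transfer, 48 h at 37 degrees C. CellTiter-Glo 10 min RT, luminescence. Normalized to DMSO and media-only wells.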
HT1080 IDH1KD tx – qHTS for induction of synthetic lethality in tumor cells producing 2HG: qHTS for the HT-1080-IDH1KD cell line; 360,000 compounds, 2% hits; Potency, µM (series often up to 46.1 µM), for the others: at the highest dose activity, negative = toxicity, usual class: cytotoxic; HT-1080 IDH1 knockdown viability, ATP luminescence, 48 h;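 note: 0% = DMSO wells and -100% = cell-free medium wells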
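After a 2 h attachment period, IDH1KD HT-1080 cells took pin-transferred compound for 48 h at 37 °C; ATP-based luminescence after 10 min room-temperature reagent incubation reported viability.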
KB-3-1 tox – qHTS assay for MDR1-selective chemotherapeutics: Primary screen using the parental adenocarcinoma cell KB-3-1. KB-3-1 viability, CellTiter-Glo ATP luminescence, 72 h. Potency, µM (series often up to 46.1 µM), hits mostly cytotoxic. 400,000 compounds, 1.4% hits. AID 1347075, 2019; note: nearly all actives have a fitted effect of over 60% in size
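Luminescent ATP read-out (CellTiter-Glo) measures survival of drug-naive KB-3-1 cells after 72 h compound exposure at 37 °C. Titration series was screened from lowest to highest concentration, with DMSO vehicle plates as background controls.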
DT40 TDP1 no CPT – qHTS for Inhibitors of human tyrosyl-DNA phosphodiesterase 1 (TDP1): qHTS in cells in absence of CPT; Potency, µM (top dose mostly 46.2 µM), inactives show at the top dose activity change, negative = growth inhibition, most hits filed as inhibitors; 420,000 compounds, 15% hits; DT40 Tdp1-/- hTDP1 cells, no CPT, ATP luminescence, 48 h; note: nearly all actives have a fitted effect of over 55% in size
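Compound effects on proliferation are scored in DT40 Tdp1-/-;hTDP1 cells in the absence of CPT. ATP levels (CellTiter-Glo luminescence) are recorded after a ≥48 hr, 37 °C incubation.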
DT40 TDP1 CPT – qHTS for Inhibitors of human tyrosyl-DNA phosphodiesterase 1 (TDP1): qHTS in cells in presence of CPT; chicken DT40 Tdp1-/-;hTDP1 cells + 20 nM CPT, ATP luminescence, 48 h; Potency, µM (series often up to 46.2 µM), without a hit: at the highest dose activity change, negative = growth inhibition, most hits filed as inhibitors; AID 686979, 2013; 420,000 compounds, 12% hits; note: nearly all actives have a fitted effect of over 55% in size
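Cell growth measured by CellTiter-Glo luminescence after a minimum 48 h, 37 C compound exposure with 20 nM CPT in Tdp1-knockout DT40 cells stably expressing hTDP1, seeded 400/well; qHTS titration format.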
KB-V1 cytotox – qHTS assay for MDR1-selective chemotherapeutics: Primary screen using the drug-selected MDR subline cells KB-V1 | KB-V1 MDR cells viability, CellTiter-Glo, 72 h | Potency, µM (top dose mostly 46.1 µM), hits mostly cytotoxic | 400,000 compounds, 3.4% hits | AID 1347076, 2019; note: nearly all actives have a fitted effect of over 60% in size
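qHTS viability screen in drug-selected KB-V1 MDR cells: 72 h compound treatment at 37 degrees C, ATP luminescence end point.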
* hit, by the source's call; i = inactive; ? = inconclusive; / = not tested or not shown; [ ] = remark or other dose. Sampled rows, rich in hits. Any-hit rate of the full collection: about 19%. Calls come from the whole dose curve; as a rule, active = well fitted curve in the direction sought with a large enough effect; inconclusive = small, poorly fitted or top-dose-only effect, or another doubt; inactive = no such curve, though single readings can be large; an effect the other way counts as inactive or inconclusive. Unless noted, % is set by controls: 0 for no effect and ±100 for the full control effect; potency is the fitted concentration of half-maximal effect.

SMILES	HT1080NT lethal	HT1080 IDH1KD tx	KB-3-1 tox	DT40 TDP1 no CPT	DT40 TDP1 CPT	KB-V1 cytotox
COC(=O)Cn1c(=O)n(CCc2ccccc2)c(=O)c2c3c(sc21)CCCC3	-2%	?	i	-24%	-27%	21µM*
CC(C)c1ccc(N2C(=O)CC(Sc3nc4ccccc4o3)C2=O)cc1 (stereo unspecified)	-1%	2%	i	5.8µM*	4.6µM*	i
COC(=O)[C@]1(CC(C)C)N[C@H](c2ccc(-c3ccc(F)cc3)cc2)[C@@H]2C(=O)N(C)C(=O)[C@@H]21	1%	-1%	?	?	18µM*	?
CC1(c2ccc(OC(F)F)cc2)NC(=O)N(CC(=O)Nc2ccc(Cl)cc2F)C1=O (stereo unspecified)	-27%	-21%	i	?	?	i
CC1CC(=O)N(c2ccc(C(C)C)cc2)C(=O)C1	15%	-2%	i	-6%	8%	i
CNc1sc(C(=O)c2ccc(F)cc2)c(N)c1-c1nc2ccccc2s1	11µM*	6.3µM*	i	7.3µM*	5.2µM*	i
C=CCc1ccc(OCC(O)CO)c(OC)c1 (stereo unspecified)	0%	-9%	i	8%	-1%	i
COc1ccc(C)cc1NS(=O)(=O)c1ccc2c(c1)[C@H]1C=CC[C@H]1[C@@H](c1cccc(Cl)c1)N2	/	/	i	21µM*	13µM*	i
O=C(c1ccccc1Cl)N1CCN(Cc2ccc3c(c2)OCO3)CC1	-6%	-10%	i	-15%	-13%	i
CCOC(=O)N1CCC(NC(=O)c2cc3c(C)nc4ccccc4c3o2)CC1	11%	-7%	i	21µM*	9.2µM*	?
O=C1C2ON(c3ccc(Br)cc3)C(c3cccnc3)C2C(=O)N1C1CCCCC1 (stereo unspecified)	9%	-2%[9.24 µM]	i	18µM*	?	i
COc1ccc(NS(=O)(=O)c2ccc(S(=O)(=O)N3CCCC3)cc2)cc1	-3%	-6%	i	21µM*	?	?
CCOC(=O)Cc1csc(SCC(=O)c2c(N)n(CC(C)C)c(=O)n(C)c2=O)n1	3%	-10%	i	10µM*	9.2µM*	?
N#CC(Sc1ccccn1)c1ccc(Cl)cc1 (stereo unspecified)	-2%	?	i	?	?	i
CC(=O)c1cccc(Nc2c3c(nc4nc(-c5cccs5)nn24)CCCC3)c1	/	/	i	18µM*	?	i
CC(C)c1ccc(NC(=O)c2ccc(CN3CC(=O)N4CCCCC4C3=O)cc2)cc1 (stereo unspecified)	/	/	/	16µM*	?	/
CCOc1ccc(-c2cc(C(=O)NCCCOC)c3c(-c4ccc(CC)cc4)[nH]nc3n2)cc1	/	/	i	?	?	i
CCCN(CCC)c1nc2ccccc2nc1C(C#N)C(=O)OCCOC (stereo unspecified)	-1%	0%	i	23µM*	?	i
CS(=O)Cc1cc(Sc2ccccc2)nc(-c2ccncc2)n1 (stereo unspecified)	-8%	-10%	i	-8%	-2%	i
CN(C)CCNC(=O)C1CCN(Cc2cc3ccccc3n2Cc2ccccc2)CC1	/	/	i	16µM*	21µM*	?
